# High-throughput results (PubChem BioAssay)
# Compounds with a hit are over-represented: about 17% of the library has one in this group of screens.
# HepG2 tox: HepG2 cytotoxicity, counter-screen for TGF-b inhibitors. HepG2 CAGA-GFP viability, ATP luminescence, 18 h. Potency, µM (top dose mostly 46.1 µM), actives largely listed as cytotoxic. actives 0.76% (n = 410,000)
#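 CellTiter-Glo luminescence gave cytotoxicity after 18 hours at 37 degrees C. The cells were HepG2 CAGA-GFP in 1% FBS DMEM, stimulated with 500 pg/mL TGF-beta after compound addition. %Activity was normalised to no-cell wells (complete cell-killing) and DMSO (no toxicity), and curves were fitted and classified.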
# DT40 TDP1 CPT: DT40-hTDP1 cell growth loss with CPT; chicken DT40 Tdp1-/-;hTDP1 cells + 20 nM CPT, ATP luminescence, 48 h; Potency, µM (top dose mostly 46.2 µM), usual class: inhibitors; actives 12% (n = 420,000); further: nearly all actives have a fitted effect of over 55% in size
#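 Chicken DT40 Tdp1-/- cells stably complemented with human TDP1 were seeded at 400 cells/well in medium containing 20 nM camptothecin, exposed to pin-transferred compounds, and grown at 37 °C for at least 48 hr. Viability was read as ATP luminescence.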
# TGFb inhibitor: blocks TGF-b signaling. Potency, µM (highest dose often 46.1 µM), hits mostly inhibitors. HepG2 CAGA-GFP TGF-b/SMAD3 reporter, GFP fluorescence, 18 h; TGF-beta stimulated, 500 pg/mL final. actives 1.2% (n = 410,000); further: nearly all actives have a fitted effect of over 65% in size
#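 First, reporter cells (HEPG2 CAGA-GFP) rested 2 h at 37 degrees C. Next, compounds were pinned in and TGF-beta added to 500 pg/mL final. After 18 h, GFP was imaged per cell and summed per well.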
# DT40 TDP1 no CPT: qHTS for Inhibitors of human tyrosyl-DNA phosphodiesterase 1 (TDP1): qHTS in cells in absence of CPT. Potency, µM (titrated, usually from 46.2 µM), actives largely listed as inhibitors. actives 15% (n = 420,000). DT40 Tdp1-/- hTDP1 cells, no CPT, ATP luminescence, 48 h; further: nearly all actives have a fitted effect of over 55% in size
#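 Compound effects on proliferation are scored in DT40 Tdp1-/-;hTDP1 cells in the absence of CPT. ATP levels (CellTiter-Glo luminescence) are recorded after a ≥48 hr, 37 °C incubation.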
# HT1080 IDH1KD tx: kills HT-1080 cells with IDH1 knockdown. HT-1080 IDH1 knockdown viability, ATP luminescence, 48 h. Potency, µM (doses to about 46.1 µM), hits mostly cytotoxic. actives 2% (n = 360,000)
#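 Assay cells: HT-1080 with IDH1 knockdown, 750 per well, RPMI/5% FBS. Exposure: 48 h at 37 °C following 2 h pre-incubation. Read: CellTiter-Glo luminescence; fitted concentration-response, curve class assigned.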
# HT1080NT lethal: kills 2HG-producing HT-1080-NT fibrosarcoma cells; HT-1080-NT fibrosarcoma viability, CellTiter-Glo ATP luminescence, 48 h; Potency, µM (doses to about 46.1 µM), usual class: cytotoxic; actives 1.6% (n = 360,000); AID 686970;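 further: NT is the 2HG producing partner of a matched IDH1 knockdown line; nearly all actives have a fitted effect of over 55% in size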
#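 Read-out is CellTiter-Glo luminescence after 10 minutes at room temperature, following 48 hours' compound treatment of HT-1080-NT cells (750 cells/well, RPMI, 5% FBS, 37 degrees C).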
# Hits are given with their value; - = inactive; ? = inconclusive; . = not tested or not shown; [ ] = another dose, or the depositor's remark. The call rests on the fitted dose curve; in most records, active means well fitted curve in the direction sought with a large enough effect; inconclusive means small, poorly fitted or top-dose-only effect, or another doubt; inactive means no such curve, though single readings can be large; an effect the other way counts as inactive or inconclusive.
SMILES,HepG2 tox,DT40 TDP1 CPT,TGFb inhibitor,DT40 TDP1 no CPT,HT1080 IDH1KD tx,HT1080NT lethal
CC(=O)Nc1ccc(S(=O)(=O)N2CCN(c3cc(C)ccc3C)CC2)cc1,-,16µM,?,?,-,-
Cc1ccccc1NC(=O)c1cccc2c(=O)c3c([nH]c12)CCCC3,-,?,-,?,.,.
CC1Cc2nc(SCC(N)=O)n(Cc3ccccc3)c(=O)c2S1 (stereo unspecified),-,-,-,-,-,-
Cc1ccc(S(=O)(=O)c2nc(S(=O)(=O)c3ccccc3)sc2NCCCOC(C)C)cc1,-,?,-,12µM,.,.
O=CNc1cc(-c2cccc(F)c2)cn2c(-c3ccc(F)c(Cl)c3)cnc12,-,23.1µM,-,11.6µM,?,-
O=S(=O)(c1ccc(Cl)cc1)N1CCN(c2ccccn2)CC1,-,-,-,-,-,-
CCN1CCc2nc(N)sc2C1,-,?,-,29.1µM,-,-
COc1ccc(NC(=O)CSc2cn(CC(=O)N3CCCCC3)c3ccccc23)c(OC)c1,-,?,?,?,.,.
Cc1ccc(NC(=O)CSc2nc3c(oc4ccccc43)c(=O)n2Cc2ccco2)cc1F,-,-,-,-,.,.
O=C(CCn1cnc2onc(-c3ccc(F)cc3)c2c1=O)N1CCN(c2ccc(F)cc2)CC1,-,23µM,?,18µM,.,.
Cc1ccc2c(c1)C(=O)C(=O)N2Cc1ccc(Br)cc1,-,0.92µM,?,0.651µM,23.1µM,?
CC(Oc1ccccc1)C(=O)NC1CCCCCCC1 (stereo unspecified),-,-,-,-,-,-
CCOc1ccc(CCNC(=O)c2ccc(-n3c(C)cc4c3CCC(C)C4)cc2)cc1OCC (stereo unspecified),-,15µM,-,15µM,.,.
COc1ccccc1NC(=O)NC1CCS(=O)(=O)C1 (stereo unspecified),-,-,-,-,-,-
C[C@H]1O[C@@H](O[C@H]2[C@@H](O)C[C@H](O[C@H]3[C@@H](O)C[C@H](O[C@H]4CC[C@@]5(C)[C@H](CC[C@@H]6[C@@H]5C[C@@H](O)[C@]5(C)[C@@H](C7=CC(=O)OC7)CC[C@]65O)C4)O[C@@H]3C)O[C@@H]2C)C[C@H](O)[C@@H]1O,-,0.84µM,?,0.6µM,0.037µM,0.23µM
COc1ccc(OCCN2CCC(C(=O)NC(c3ccc(F)cc3)c3ncccc3C)CC2)cc1 (stereo unspecified),-,?,-,16µM,?,?
Cc1cc(C)nc(NC(=S)NC(=O)c2ccccc2F)n1,-,-,-,-,-,-
CC1Cc2cc(S(=O)(=O)N3CCCCC3C)ccc2N1C(=O)C1CCC1 (stereo unspecified),-,?,-,?,-,?
CCOC(=O)C1CCCCN1Cc1nc(N2CCN(C(C)=O)CC2)c2ccccc2n1 (stereo unspecified),.,-[9.04 µM],.,-,.,.
Cn1nc(-c2ccccc2F)c2cc(C(=O)N3CCN(c4ccc(F)cc4)CC3)sc21,-,?,?,16.4µM,.,.
C/C(=N\Nc1nc(C)c(C)s1)c1ccc([N+](=O)[O-])cc1,-,?,-,21µM,16µM,21µM
COc1ccc(-c2c(-c3cc(OC)cc(OC)c3)n(C)c3ccc(-c4ccc(OC)cc4F)cc23)cc1,-,?,-,?,-,-
Cc1ccc2nc(CSc3nnc(NC(=O)C(C)C)s3)cc(=O)n2c1,-,?,-,?,.,.
Cc1ccc([C@H]2Nc3ccc(S(=O)(=O)Nc4cccc(Cl)c4C)cc3[C@H]3C=CC[C@H]32)cc1,-,?,-,?,.,.
CC(C)c1ccc(Nc2c(-c3ccccc3O)nc3cnccn23)cc1,-,?,?,21µM,.,.
SMILES,HepG2 tox,DT40 TDP1 CPT,TGFb inhibitor,DT40 TDP1 no CPT,HT1080 IDH1KD tx,HT1080NT lethal
Cn1c(SCc2ccc(F)cc2)nc2ccc(C(=O)NCc3ccc(F)cc3)cc21,-,16µM,?,16µM,.,.
Cc1csc2c(N3CCCCC3)ncnc12,-,-,-,-,-,-
Cn1c(C2=C(O)CN(Cc3ccccc3)C2=N)[n+](C)c2ccccc21,-,-,-,-,-,-
COc1ccc(N(CC(=O)NCc2ccc3c(c2)OCO3)S(=O)(=O)c2ccccc2[N+](=O)[O-])c(OC)c1,-,26µM,-,?,-,-
CNc1nc(-c2ccccc2)c2sccc2n1,-,?,-,?,-,-
Cc1ccc(-n2nc(C(=O)N(C)c3ccccc3Cl)c3c4ccccc4n(C)c3c2=O)cc1,-,18.4µM,-,13µM,.,.
Cn1c(SCc2ccc(Cl)cc2)nc(C(F)(F)F)cc1=O,-,?,-,?,-,-
COc1cc(CNCCc2ccccc2F)ccc1OCc1ccc(Cl)nc1,-,15µM,-,23µM,?,?
C[C@@H]1C(c2ccccc2)=NN(c2ccccc2)[C@H]1C(=O)N1CCOC1=O,-,?,-,?,?,-
COc1cccc(CNc2nc3cc(-c4ccc(OC)c(OC)c4)sc3c(=O)n2C)c1,-,-,-,-,-,-
COc1ccc2c(c1)sc1ncc(C(=O)NCc3cccc(C)c3)c(=O)n12,-,-,-,-,.,.
O=C(/C=C/c1ccc([N+](=O)[O-])s1)N1CCCC1,20µM,21µM,11µM,10µM,-,?
CC(=O)N1N=C(c2cccc([N+](=O)[O-])c2)OC1c1cccc(Br)c1 (stereo unspecified),-,-,-,?,-,-
O=C1NC[C@H](Cc2ccccc2)N(C[C@H]2CCCN2C[C@H](Cc2ccccc2)N2C[C@H](Cc3ccc(O)cc3)N(CCc3ccccc3)C(=O)C2=O)C1=O,-,?,-,?,?,-
CCc1ccccc1NC(=S)N(CCN1CCCCC1)Cc1ccco1,-,-,-,?,-,-
CC(=O)Nc1ccccc1-c1nc2ccccc2n(C(C)C(=O)c2ccc(C)c(C)c2)c1=O (stereo unspecified),-,?,-,?,.,.
NC(=O)N[C@@H](CCC(=O)O)C(=O)O,.,-,.,-,.,.
O=C(/C=C/c1cn(CC(O)CN2CCCCC2)c2ccccc12)c1ccccc1 (stereo unspecified),-,?,?,?,16µM,?
O=C(c1ccc(Br)o1)N1CCN(c2ccc3nnc(-c4ccccc4)n3n2)CC1,-,16.4µM,-,14.6µM,-,-
CCOc1ccc(CCNC(=O)c2cccc(S(=O)(=O)N3CC(C)OC(C)C3)c2)cc1OCC (stereo unspecified),-,?,-,9.2µM,-,-
O=C(NCc1ccc(F)cc1)c1cc(-c2ccc(Cl)cc2)n[nH]1,-,7.3µM,?,8.2µM,.,.
CCOC(=O)c1cc2cc([N+](=O)[O-])ccc2oc1=O,-,-,-,-,-,-
Cc1cc2c(cc1C)-c1nnnn1C(N1CCC(Cc3ccccc3)CC1)C(=O)N2 (stereo unspecified),.,15µM,.,9.2µM,?,?
Cc1nc(-c2ccc(NC(=O)Cc3ccccc3)cc2)cs1,-,-,?,?,-,-
